# According to PubChem BioAssay:
# For some assays here: Potency and affinity values are given separately. The source made the active and inactive calls.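 How the source made its calls, unless noted: active means at least 20% inhibition of 6-phosphogluconate dehydrogenase activity; inactive means the rest.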 Peptide text beside a SMILES is read from it. * marks the point of attachment. For = O=C*
# Tests used:
# [1] = biological target: 6-phosphogluconate dehydrogenase, decarboxylating (Homo sapiens) (UniProt P52209); assay: inhibition of human phosphogluconate dehydrogenase – biochemical, recombinant enzyme, NADPH absorbance, primary screen (AID 1159550); conditions: recombinant 6PGD, NADPH absorbance 341 nm; at 10 µM; stronger effect = higher value
# [2] = biological target: Mitogen-activated protein kinase 7 (Homo sapiens) (UniProt Q13164); assay: Gal4-ERK5 driven luciferase induction – cell-based, HTS, primary screen (AID 1508626;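 active means luciferase signal above three times the same-plate solvent-only control wells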;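 further: luciferase driven by Gal4-ERK5 fusion binding five Gal4 sites before minimal TATA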); conditions: HeLa Gal4-ERK5 transactivation, 18 h, at 5 µM, stronger effect = higher value
# [3] = P. berghei load reduction in hepatocytes – cell-based, HepG2, luciferase luminescence, HepG2 viability, primary screen (AID 624349; in the data active means parasite load remaining mostly below about 12%, no sharp cut-off; inactive means mostly above about 10%;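 further: 100% = mean of DMSO negative control wells on the same plate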); conditions: P. berghei liver stage in HepG2, luciferase luminescence, concentration not given here; parasite load remaining: stronger effect = lower value; viability: measured here: HepG2 viability without parasites
# [4] = signal quenchers or enhancers, Cy5 substrate/SSB – biochemical, NIH Clinical Collection, E. coli SSB, artefact control for HCV NS3 helicase inhibitor project (AID 743268; call rule not given here); conditions: Cy5-oligo bound E. coli SSB, fluorescence interference
# [5] = tested on: Hepatitis C virus NS3 helicase; assay: blockers of NS3h binding to DNA – biochemical, fluorescence polarization, NIH Clinical Collection, primary screen (AID 743270; call rule not given here); conditions: NS3 helicase binding to Cy5-dT15 DNA, stronger effect = higher value, concentration not given here
# [6] = biological target: Single-stranded DNA-binding protein (Escherichia coli (strain K12)) (UniProt P0AGE0); assay: SSB-ssDNA binding inhibitors – biochemical, fluorescence polarization, NIH Clinical Collection, counter-screen for HCV NS3 helicase inhibitor project (AID 743271; in the data active means inhibition above about 28%); conditions: E. coli SSB-DNA binding, stronger effect = higher value, concentration not given here
# [7] = compounds distorting NS3 helicase fluorescence signal – biochemical, NIH Clinical Collection, artefact control for HCV NS3 helicase inhibitor project (AID 743272; call rule not given here;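 further: HCV NS3 helicase with a Cy5 labelled single stranded DNA probe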); conditions: fluorescence interference counterscreen, HCV NS3 helicase assay; stronger effect = lower value
# [8] = blockers of polyQ-driven CASP3 activation – cell-based (AID 1583); conditions: polyglutamine-induced caspase-3 activation, cell assay; stronger effect = higher value;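 tested at 10 µM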
# [9] = yeast 75Q aggregation reduction – 75Q-TubU reporter (AID 1593); conditions: Yeast 75Q polyglutamine aggregation reporter
# [10] = restoration of touch response, mutant HTT neurons – whole organism, C. elegans mechanosensory neurons, N-terminal huntingtin (AID 1599); conditions: C. elegans polyQ-huntingtin mechanosensory neurons, stronger effect = higher value
# [11] = blockers of cytochrome c efflux from mitochondria – biochemical, purified mitochondria (AID 1603); conditions: stronger effect = lower value;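 further: mouse liver mitochondria challenged with calcium chloride; signal normalized to the plate average as 100%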
# [12] = polyglutamine aggregate formation blockers (AID 1604); conditions: polyglutamine-induced protein aggregation inhibition assay; stronger effect = higher value; tested at 2.5 µM
# [13] = glutamate transport activators, MN-1 cells, MN-1 cell line (AID 1612); conditions: MN-1 motor neuron cells, stronger effect = higher value;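 further: tested at 1 µM final; 0% = mean of DMSO vehicle wells on each plate; positive means more glutamate uptake than control and negative means less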
# [14] = GFP-Q80 aggregate reduction, neuronal-like cells, cell-based, NGF-treated PC12, GFPQ80 (AID 1614); conditions: PC12 NGF-treated GFP-polyQ80 inclusion reduction;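 further: lower means fewer inclusions and 0 means no inclusions at all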
# [15] = 75Q-TubH aggregate inhibition, S. cerevisiae, yeast (AID 1616); conditions: S. cerevisiae 75Q-TubH polyglutamine aggregation suppression; stronger effect = higher value
# Sequence of 6-phosphogluconate dehydrogenase, decarboxylating (Homo sapiens) (P52209 whole entry, looked up, the tested form may be a part): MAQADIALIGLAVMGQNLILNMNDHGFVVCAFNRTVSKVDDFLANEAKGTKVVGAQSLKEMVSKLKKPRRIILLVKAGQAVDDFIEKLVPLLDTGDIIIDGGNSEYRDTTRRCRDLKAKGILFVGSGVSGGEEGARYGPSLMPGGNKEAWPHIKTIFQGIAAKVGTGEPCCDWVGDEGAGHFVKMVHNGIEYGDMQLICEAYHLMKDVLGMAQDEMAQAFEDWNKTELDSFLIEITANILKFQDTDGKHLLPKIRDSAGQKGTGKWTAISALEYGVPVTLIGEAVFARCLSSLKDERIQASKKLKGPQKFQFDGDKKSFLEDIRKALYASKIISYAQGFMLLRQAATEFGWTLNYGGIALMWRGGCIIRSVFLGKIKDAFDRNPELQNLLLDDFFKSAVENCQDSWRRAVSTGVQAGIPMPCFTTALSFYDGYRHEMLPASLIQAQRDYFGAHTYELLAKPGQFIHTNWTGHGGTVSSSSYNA
# Sequence of Mitogen-activated protein kinase 7 (Homo sapiens) (Q13164 whole entry, looked up, the tested form may be a part): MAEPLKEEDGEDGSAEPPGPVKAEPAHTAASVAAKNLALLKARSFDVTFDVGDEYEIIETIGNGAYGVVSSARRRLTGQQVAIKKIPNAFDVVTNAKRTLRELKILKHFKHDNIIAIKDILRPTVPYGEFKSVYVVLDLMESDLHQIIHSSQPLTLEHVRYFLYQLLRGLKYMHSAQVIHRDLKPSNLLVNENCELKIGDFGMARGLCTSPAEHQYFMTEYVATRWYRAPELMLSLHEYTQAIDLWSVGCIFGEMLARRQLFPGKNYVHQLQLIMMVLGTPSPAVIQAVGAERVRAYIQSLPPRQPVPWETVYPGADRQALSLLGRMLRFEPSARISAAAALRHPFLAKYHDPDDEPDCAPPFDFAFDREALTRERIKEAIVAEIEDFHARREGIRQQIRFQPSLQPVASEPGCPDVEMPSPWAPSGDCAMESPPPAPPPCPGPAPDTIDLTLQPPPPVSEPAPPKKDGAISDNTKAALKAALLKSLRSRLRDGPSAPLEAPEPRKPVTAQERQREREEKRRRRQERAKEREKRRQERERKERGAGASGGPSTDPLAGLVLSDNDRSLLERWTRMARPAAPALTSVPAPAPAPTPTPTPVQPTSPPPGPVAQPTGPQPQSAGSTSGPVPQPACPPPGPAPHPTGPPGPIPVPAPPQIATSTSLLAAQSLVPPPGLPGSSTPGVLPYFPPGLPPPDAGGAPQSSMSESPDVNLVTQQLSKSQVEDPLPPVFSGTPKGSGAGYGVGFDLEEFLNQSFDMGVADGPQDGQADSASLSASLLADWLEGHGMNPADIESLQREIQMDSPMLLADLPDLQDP
smiles,measurement,setting,value
COc1ccc(C2CC(=O)c3ccc(OC)cc3O2)cc1 (stereo not given),inhibition,[1],21.7% (active)
same,luciferase signal,[2],84 AU (inactive)
COC(=O)c1c(C)cc(OC)cc1O,inhibition,[1],-8.1% (inactive)
same,luciferase signal,[2],32 AU (inactive)
CC=C1[C@H]2C=C(C)C[C@]1(N)c1ccc(=O)[nH]c1C2,parasite load remaining,[3],62.9% (inactive)
same,viability,[3],72.6%
same,fluorescence ratio,[4],0.99 (inactive)
same,inhibition,[5],-2.84% (inactive)
same,inhibition,[6],-1.97% (inactive)
same,fluorescence ratio,[7],0.96 (inactive)
same,inhibition,[1],-0.222% (inactive)
same,luciferase signal,[2],44 AU (inactive)
NC(N)=NCCC[C@@H](NC(=O)[C@@H](N)Cc1ccc(O)cc1)C(=O)O,inhibition,[8],-8.49%
same,score,[9],1.34
same,rescue above control,[10],13.2
same,cytochrome c release ratio,[11],0.94
same,inhibition of aggregation,[12],77%
same,glutamate uptake change,[13],17.2%
same,inclusion score,[14],2
same,aggregation suppression score,[15],1.22
same,inhibition,[1],7.11% (inactive)
CC(C)=CCC/C(C)=C\CO,inhibition,[1],6.7% (inactive)
same,luciferase signal,[2],60 AU (inactive)
COC(=O)[C@H]1[C@H]2C[C@H]3c4[nH]c5cc(OC)ccc5c4CCN3C[C@H]2C[C@@H](OC(=O)c2cc(OC)c(OC)c(OC)c2)[C@@H]1OC,inhibition,[8],-6.47%
same,score,[9],1.04
same,rescue above control,[10],-3.75
same,cytochrome c release ratio,[11],1.13
same,inhibition of aggregation,[12],26.7%
same,glutamate uptake change,[13],8.81%
same,inclusion score,[14],2.5
same,aggregation suppression score,[15],0.976
same,inhibition,[1],0.174% (inactive)
same,luciferase signal,[2],92 AU (inactive)
COc1ccc(/C=C/c2cc(O)cc(O[C@@H]3O[C@H](CO)[C@@H](O)[C@H](O)[C@H]3O)c2)cc1O,inhibition,[8],4.89%
same,score,[9],1.27
same,rescue above control,[10],-0.21
same,cytochrome c release ratio,[11],0.78
same,inhibition of aggregation,[12],12.9%
same,glutamate uptake change,[13],4.82%
same,inclusion score,[14],2
same,aggregation suppression score,[15],1.41
same,inhibition,[1],-5.87% (inactive)
CSCCC(NC=O)C(=O)NC(Cc1ccccc1)C(=O)O (stereo not drawn) (For-Met-Phe-OH; configuration not given here),inhibition,[8],0.6%
same,score,[9],1.4
same,rescue above control,[10],4.29
same,cytochrome c release ratio,[11],1.19
same,inhibition of aggregation,[12],59.3%
same,glutamate uptake change,[13],0%
same,inclusion score,[14],2
same,aggregation suppression score,[15],0.985
same,inhibition,[1],6.92% (inactive)
COC(=O)C(C)c1ccc(C(=O)c2cccs2)cc1 (stereo not given),parasite load remaining,[3],119% (inactive)
same,viability,[3],76.5%
same,inhibition,[1],-13.2% (inactive)
same,luciferase signal,[2],44 AU (inactive)
CC(N)C(=O)NC(Cc1ccccc1)C(=O)O (stereo not given),inhibition,[8],17.1%
same,score,[9],1.2
same,rescue above control,[10],1.23
same,cytochrome c release ratio,[11],1.13
same,inhibition of aggregation,[12],77.8%
same,glutamate uptake change,[13],2.41%
same,inclusion score,[14],2
same,aggregation suppression score,[15],1.4
same,inhibition,[1],16.4% (inactive)
O=C1C=C(O)c2ccccc2C1=O,inhibition,[1],5.16% (inactive)
same,luciferase signal,[2],44 AU (inactive)
O=C(O)/C=C(/CC(=O)O)C(=O)O,inhibition,[1],8.82% (inactive)
same,luciferase signal,[2],60 AU (inactive)
NC(=O)c1ccc[n+]([C@@H]2O[C@H](COP(=O)([O-])OP(=O)(O)OC[C@H]3O[C@@H](n4cnc5c(N)ncnc54)[C@H](OP(=O)(O)O)[C@@H]3O)[C@@H](O)[C@H]2O)c1,inhibition,[8],19.9%
same,score,[9],1.08
same,rescue above control,[10],9.74
same,cytochrome c release ratio,[11],0.78
same,inhibition of aggregation,[12],-21.6%
same,glutamate uptake change,[13],16.5%
same,inclusion score,[14],2
same,aggregation suppression score,[15],0.975
same,parasite load remaining,[3],169% (inactive)
same,viability,[3],83.2%
same,inhibition,[1],16.2% (inactive)
same,luciferase signal,[2],32 AU (inactive)
